Hits are enriched below; roughly 7.3% of the tested compounds scored in any of these assays.
Rab9 prom act: activates the Rab9 promoter; Huh7 Rab9 promoter-luciferase reporter, luminescence, 24 h; Potency, µM (highest dose often 9.22 µM), inactives show at the top dose activation, negative = inhibition, hits mostly activators; hit rate 2.8% among 320,000; further: % of control where 0% means no effect; nearly all actives have a fitted effect of over 60% in size
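Steps: seed 1500 Huh7 Rab9-luc cells per well, rest 2 h at 37 °C; add compound in DMSO; incubate 24 h; add luciferase reagent, 10 min ambient; read luminescence.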
ELG1 genotoxic: inducers of genotoxicity in HEK293T ELG1-luciferase cells; hit rate 1.3% among 330,000; HEK293T ELG1-luciferase reporter, luminescence, 16 h; Potency, µM (top dose mostly 46 µM), inactives show at the highest dose activity change, positive = activation, usual class: activators; further: % of control where 0% means no effect; nearly all actives have a fitted effect of over 60% in size
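HEK293T cells expressing luciferase-tagged ELG1 were exposed to compound or DMSO vehicle for 16 hr at 37 °C and 5% CO2. Luciferase activity was then measured with ONE-Glo after 30 min at room temperature.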
p53 reactivation: restores transcriptional activity of mutant p53. H1299 p53-A138V BP100-luciferase reporter, luminescence, 24 h. hit rate 0.063% among 320,000. Potency, µM (series often up to 92.2 µM), inactives show at the highest dose activity change, positive = activation, most hits filed as activators; further: % of control where 0% means no effect; nearly all actives have a fitted effect of over 45% in size
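p53-null H1299 cells stably carrying temperature-sensitive p53-A138V and a BP100-luciferase reporter were pinned with compounds (4-point, 1:5 series) and held 24 hrs at 37 deg C. Luminescence was read 10 min after detection reagent.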
NPC1 prom act: NPC1 promoter activation | Huh7 NPC1 promoter luciferase reporter, 24 h | Potency, µM (top dose mostly 9.22 µM), for the others: at the highest dose activation, most hits filed as activators | hit rate 2.4% among 320,000; further: % of control where 0% means no effect; nearly all actives have a fitted effect of over 60% in size
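Cells: Huh7 expressing luciferase under the NPC1 promoter, 1500/well. Seeded 2 h, compound added, incubated 24 h at 37 °C. Luciferase reagent, 10 min ambient, then luminescence.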
SMN2 splice up: enhancers of SMN2 splice variant expression; HEK293 SMN2-luciferase splicing reporter, luminescence, 30-36 h; Potency, µM (highest dose often 46.1 µM), without a hit: at the top dose activity change, positive = activation, most hits filed as activators; hit rate 2.8% among 210,000; AID 1458; further: % of control where 0% means no effect; nearly all actives have a fitted effect of over 55% in size
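HEK293 cells carry an SMN2 […]–luciferase reporter in which exon 7 inclusion puts luciferase in frame. Cells were plated 10-12 h before compound addition, then incubated 30-36 h at 37C. ONE-Glo luminescence was read; sodium butyrate at 4.5 mM final served as control.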
FLuc modulator: counter-screen for miR-21 project: firefly luciferase inhibitors or activators; P08659; purified FLuc, Km substrates, luminescence inhibition; Potency, µM (titrated, usually from 57.5 µM), for the others: at the top dose activity change, negative = inhibition, most hits filed as inhibitors; hit rate 6.9% among 360,000;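 further: plate controls were vehicle for no effect and reference inhibitor for full effect; nearly all actives have a fitted effect of over 55% in size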
Target sequence (P08659 whole entry, looked up): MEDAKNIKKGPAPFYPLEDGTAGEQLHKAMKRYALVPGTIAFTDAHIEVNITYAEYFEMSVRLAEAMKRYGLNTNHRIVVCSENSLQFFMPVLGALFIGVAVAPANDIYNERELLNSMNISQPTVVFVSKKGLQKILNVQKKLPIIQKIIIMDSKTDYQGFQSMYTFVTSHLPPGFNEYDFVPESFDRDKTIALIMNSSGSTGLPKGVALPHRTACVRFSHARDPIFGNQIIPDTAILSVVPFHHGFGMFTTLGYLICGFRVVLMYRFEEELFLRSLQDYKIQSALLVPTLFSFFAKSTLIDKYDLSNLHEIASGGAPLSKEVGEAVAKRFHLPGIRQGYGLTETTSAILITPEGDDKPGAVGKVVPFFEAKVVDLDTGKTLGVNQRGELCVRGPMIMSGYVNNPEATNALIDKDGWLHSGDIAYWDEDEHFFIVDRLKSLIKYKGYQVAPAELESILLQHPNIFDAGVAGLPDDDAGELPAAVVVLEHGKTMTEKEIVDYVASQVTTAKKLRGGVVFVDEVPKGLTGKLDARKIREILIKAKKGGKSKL
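Purified P. pyralis luciferase, 10 nM final, with Km-level 10 uM D-luciferin and 10 uM ATP in 50 mM Tris acetate pH 7.5, 10 mM Mg acetate, 0.01% Tween-20, 0.05% BSA; 6-point qHTS titration about 60 µM downward; luminescence read.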
Active calls of the source: *; u = inconclusive; x = no result shown; [ ] = remark or other dose. The call rests on the fitted dose curve; in most records, active means well fitted curve in the direction sought with a large enough effect; inconclusive means small, poorly fitted or top-dose-only effect, or another doubt; inactive means no such curve, though single readings can be large; an effect the other way counts as inactive or inconclusive. Potency means the concentration at half of the fitted maximal effect.

SMILES	Rab9 prom act	ELG1 genotoxic	p53 reactivation	NPC1 prom act	SMN2 splice up	FLuc modulator
O=S(=O)(O)c1cc(O)c2c(N=Cc3ccccc3O)cc(S(=O)(=O)O)cc2c1	x	x	x	x	4.0%[9.22 µM]	x
Cc1c(C(=S)Nc2ccccc2)cnn1-c1ccccc1	u	0.8%	7.5%	u	5.3%	15.1µM*
Cc1nc2ccccc2nc1OCc1ccccc1	1.5%	4.8%	9.0%	-0.8%	-19.5%	u
C=C1CCC(=O)C(C)CCC2C1CC2(C)C (configuration not stated)	x	x	x	x	6.0%	x
COc1cccc(CNc2ncnc3ccc(-c4c(C)noc4C)cc23)c1	-2.4%	u	-8.0%	-4.9%	x	2.6%
NC(=O)c1ccccc1NC(=O)c1ccc2ccccc2c1	0.562µM*	2.31µM*	x	0.891µM*	x	0.536µM*
O=C(N=Nc1c(O)[nH]c2ccc(F)cc12)C1COc2ccccc2O1 (configuration not stated)	-12.4%	1.8%	-3.2%	2.3%	x	3.9%
CC(=O)Nc1sc(N/N=C/c2ccccc2)nc1-c1ccc(C)cc1	-2.0%	4.5%	13.0%	-1.4%	x	8.49µM*
NC(=O)c1cc(Cc2ccccc2)sc1NC(=O)c1ccco1	4.47µM*	u	u	3.55µM*	15.8µM*	9.53µM*
Cc1ccc(-c2cc(N)nc(-c3ccccc3)c2)cc1	20.6%	u	u	24.3%	x	13.5µM*
O=C(Nc1nnc(C23CC4CC(CC(C4)C2)C3)s1)c1ccco1	1.78µM*	1.16µM*	u	1.78µM*	16.2%	2.13µM*
C=C1C[C@@]23CC4C5[C@@]6(C)C[C@H](O)C[C@@]57C2[C@H](O)[C@@H]1[C@H](O)[C@H]3[C@H]7N4C6	x	x	x	x	7.9%	x
COc1ccc(/C=C(\C#N)c2cc(OC)c(OC)cc2[N+](=O)[O-])cc1	-5.1%	2.9%	0.7%	2.3%	x	9.53µM*
Cc1onc(-c2ccccc2Cl)c1C(=O)Oc1ccccc1F	x	x	x	x	x	-13.2%
COc1ccc(/C=C2\SC(=S)N(CCC(=O)NC3C=CS(=O)(=O)C3)C2=O)cc1 (configuration not stated)	-7.9%	12.2%	-8.1%	2.4%	x	5.36µM*
COc1cc(/C=C/[N+](=O)[O-])ccc1OCc1cccc(C(=O)O)c1	1.26µM*	u	-12.0%	1µM*	1.26µM*	0.213µM*
C#CCSc1ncc(-c2ccccc2)cn1	u	11.7%	15.8%	19.3%	2.6%	u
Oc1ccc(N=C/C=C/c2cccc(Br)c2)cc1-c1nc2ccccc2s1	u	u	u	u	75.5%	6.01µM*
Cc1c(CC(=O)NCCc2ccccc2F)c(=O)oc2c(C)c3occ(C(C)(C)C)c3cc12	x	x	x	x	11.8%	0.5%
COc1ccc(N(CC(=O)NCc2ccccc2Cl)S(=O)(=O)c2c(C)nn(C)c2C)cc1	x	x	x	x	1.2%	-9.3%
CC(C)(C)c1ccc(/C=C/C(=O)Nc2nncs2)cc1	0.708µM*	2.59µM*	x	0.794µM*	u	0.953µM*
OCc1cn(-c2ccccc2)nc1-c1cc2ccccc2o1	1.26µM*	u	6.4%	2.51µM*	7.94µM*	1.69µM*
CNC(=O)C1CCC(Cn2c(=O)c3sccc3n(CC(=O)NCc3ccccc3)c2=O)CC1 (configuration not stated)	x	x	x	x	x	4.0%
O=C(N/N=C1\CCc2ccccc21)c1ccccc1O	0.794µM*	u	x	0.631µM*	1.12µM*	1.69µM*
O=C(/C=C/c1ccccc1)N1CCN(Cc2cc(=O)n3nc(-c4ccccc4)sc3n2)CC1	x	x	x	x	x	4.3%
SMILES	Rab9 prom act	ELG1 genotoxic	p53 reactivation	NPC1 prom act	SMN2 splice up	FLuc modulator
CCOc1ccc(NC(=O)c2ccc(CC)s2)c([N+](=O)[O-])c1	2.24µM*	u	8.1%	u	x	-5.1%
C/C(=N\N1C(=O)c2ccccc2NC1c1ccco1)c1ccccc1O (configuration not stated)	0.355µM*	u	7.2%	u	3.98µM*	u
CSc1cccc(NC(=O)Nc2ccc(Cl)cc2)c1	27.1%	1.8%	21.3%	16.0%	-14.8%	u
O=C(OCC1COc2ccccc2O1)c1c(F)cccc1F (configuration not stated)	9.9%	u	26.0%	-1.3%	x	15.1µM*
CC1CN(C(=O)N2CCC(C(=O)NC3CCCCCC3)CC2)c2cc(Cl)ccc2O1 (configuration not stated)	x	x	x	x	x	-1.3%
CN1CCN(c2ccc(NC(=O)c3ccc(-c4cccc([N+](=O)[O-])c4)o3)cc2)CC1	8.2%	2.5%	-3.6%	11.7%	-4.5%	15.1µM*
CC(=O)NCCc1nc2cc(NC(=O)c3ccc(F)cc3)ccc2n1C	2µM*	u	28.9%	3.55µM*	x	21.3µM*
CCN(CC)CCOC(=O)c1ccc(NC(=O)c2cn(-c3ccccc3)nc2-c2cccs2)cc1	18.7%	u	1.9%	8.7%	-99.6%	6.01µM*
COc1ccc(CNC(=O)Nc2ccc(OC)cc2)cc1	-3.7%	14.6%	-2.4%	-0.6%	29.5%	-1.7%
CC(=O)Nc1ccc(NC(=O)C(C)OC(=O)CNS(=O)(=O)c2cccc(Cl)c2)cc1 (configuration not stated)	1.0%	-0.9%	-2.0%	-4.2%	-4.8%	-2.0%
CC(C)CN(CCCNC(=O)Cn1ncc2c3ccccc3n(C)c2c1=O)CC(C)C	x	x	x	x	1.1%	-0.1%
CCc1nn(CC(=O)NCCc2ccc(OC)c(OC)c2)c(=O)c2cc3occc3n12	x	x	x	x	-6.6%	-11.4%
O=C(NN1CCOCC1)c1cn(-c2ccccc2)nc1-c1cccs1	1.1%	1.0%	2.5%	0.5%	x	21.3µM*
COc1cc(C(=O)Oc2ccc(/C=N/NC(=O)c3ccncc3)cc2)cc(OC)c1OC	-1.2%	-3.4%	10.0%	-14.5%	x	4.9%
CC(/C=N/NC(=O)Cc1cc(=O)[nH][nH]1)=C\c1ccccc1	-11.3%	2.0%	-7.1%	-2.6%	-12.7%	15.1µM*
COc1ccc2nc(N3CCCCC3)c(C#N)cc2c1	3.16µM*	u	u	16.8%	5.4%	3.79µM*
S=C(Nc1ccccc1Cl)N1CCC(c2ccccc2)C1 (configuration not stated)	2.82µM*	u	21.4%	3.55µM*	12.6µM*	23.9µM*
CC(C)=C[C@H]1[C@@H](COC(=O)c2ccccc2Cl)C1(C)C	x	x	x	x	-7.3%[9.22 µM]	x
O=C(Nc1cccc(O)c1)c1c(O)c2ccccc2[nH]c1=O	u	u	x	u	x	3.79µM*
Cc1ccc(-n2nnnc2SCC(=O)NCCc2ccccc2)cc1C	x	x	x	x	3.8%	-11.9%
O=C(CCc1nc2ccccc2c(=O)[nH]1)Nc1nnc(SCc2ccccc2F)s1	u	u	u	28.5%	x	19µM*
COc1cccc(-c2nnc3sc(-c4ccc(C)cc4)nn23)c1	2.6%	-2.6%	-3.9%	-3.1%	-0.1%	-3.2%
Cc1ccc2cc3c(N)c4c(C)ccc(C)c4nc3nc2c1	1.2%	2.2%	-0.7%	-3.9%	-2.0%	u
